{"source": "the supplement of paper PMC8728848", "binders": {"B1": {"name": "CPA (Cicer arietinum) (protein)", "chain": "MAFSYLNLVLVTLTTLFFLQTTKVKSQKSVSFHITNFTISRPSITLQGTAEFLPNVLLLNDIEHPVFVVGRALYSKPITLWNNKTGKVASFVTSFTFDVQDLKKTVPGHGLVFFLAPSGSEIPFSSDGGNLGVVDGKNAFNRFVGVEFDNFVNSWDPKYSHVGINVNSLISTKTVKWNRVSGELVKVSIVYDSVSTTLTVIVTYKNGQISILSQLVDLKAVLPDTVNIGFSASTTLVSPRQLHNIHSWSFTSTFET"}}, "test_in_all_cases": "glycan array binding signal (z-score within array); higher = stronger binding", "conditions_in_all_cases": "glycan notation: IUPAC condensed, linker removed", "key": {"Gal(b1-4)GlcNAc6P": {"biological_target": "Gal(b1-4)GlcNAc6P", "in_short": "(§1)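 Columns mapping to the same glycan were averaged after glycan names were converted to IUPAC-condensed notation. The data come from 3228 arrays in the Consortium for Functional Glycomics database, limited to those with an available protein sequence. Binding is reported as a within-array Z-score averaged across arrays of one protein sequence and across linkers.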"}, "Gal3S(b1-3)GalNAc": {"biological_target": "Gal3S(b1-3)GalNAc", "in_short": "as §1"}, "Gal6S(b1-4)Glc": {"biological_target": "Gal6S(b1-4)Glc", "in_short": "as §1"}, "[1]": {"biological_target": "GalNAc(b1-4)GlcNAc(b1-2)Man", "in_short": "as §1"}, "Glc(b1-6)Glc": {"biological_target": "Glc(b1-6)Glc", "in_short": "as §1"}, "[2]": {"biological_target": "GlcNAc(a1-4)Gal(b1-4)GlcNAc", "in_short": "as §1"}, "GlcNAc(b1-3)Man": {"biological_target": "GlcNAc(b1-3)Man", "in_short": "as §1"}, "Kdn(a2-3)Gal(b1-4)Glc": {"biological_target": "Kdn(a2-3)Gal(b1-4)Glc", "in_short": "as §1"}, "Kdn(a2-3)Gal(b1-4)GlcNAc": {"biological_target": "Kdn(a2-3)Gal(b1-4)GlcNAc", "in_short": "as §1"}, "[3]": {"biological_target": "Man(a1-2)Man(a1-3)[Man(a1-2)Man(a1-6)]Man", "in_short": "as §1"}, "Man(a1-3)[Man(a1-6)]Man": {"biological_target": "Man(a1-3)[Man(a1-6)]Man", "in_short": "as §1"}, "[4]": {"biological_target": "Man(a1-3)[Man(a1-6)]Man(a1-6)[Man(a1-2)Man(a1-3)]Man(b1-4)GlcNAc(b1-4)GlcNAc", "in_short": "as §1"}, "MurNAc(b1-4)GlcNAc": {"biological_target": "MurNAc(b1-4)GlcNAc", "in_short": "as §1"}, "Neu5Ac(a2-3)Gal": {"biological_target": "Neu5Ac(a2-3)Gal", "in_short": "as §1"}, "[5]": {"biological_target": "Neu5Ac(a2-3)Gal(b1-3)GalNAc(b1-3)Gal(a1-4)Gal(b1-4)Glc", "in_short": "as §1"}, "[6]": {"biological_target": "Neu5Ac(a2-3)Gal(b1-3)GlcNAc(b1-2)Man(a1-3)[GlcNAc(b1-4)][Neu5Ac(a2-3)Gal(b1-3)GlcNAc(b1-2)Man(a1-6)]Man(b1-4)GlcNAc(b1-4)GlcNAc", "in_short": "as §1"}, "[7]": {"biological_target": "Neu5Ac(a2-3)Gal(b1-4)GlcNAc(b1-3)Gal", "in_short": "as §1"}, "[8]": {"biological_target": "Neu5Ac(a2-3)Gal(b1-4)GlcNAc(b1-3)Gal(b1-4)GlcNAc(b1-3)Gal(b1-4)GlcNAc(b1-2)Man(a1-3)[Neu5Ac(a2-3)Gal(b1-4)GlcNAc(b1-3)Gal(b1-4)GlcNAc(b1-3)Gal(b1-4)GlcNAc(b1-2)Man(a1-6)]GalNAc", "in_short": "as §1"}, "[9]": {"biological_target": "Neu5Ac(a2-3)Gal(b1-4)[Fuc(a1-3)]GlcNAc(b1-3)GalNAc", "in_short": "as §1"}, "[10]": {"biological_target": "Neu5Ac(a2-3)[GalNAc(b1-4)]Gal(b1-4)Glc", "in_short": "as §1"}, "[11]": {"biological_target": "Neu5Ac(a2-6)Gal(b1-4)GlcNAc(b1-2)Man(a1-3)[Neu5Ac(a2-6)Gal(b1-4)GlcNAc(b1-2)Man(a1-6)]Man(b1-4)GlcNAc(b1-4)GlcNAc", "in_short": "as §1"}, "[12]": {"biological_target": "Neu5Ac(a2-6)Gal(b1-4)GlcNAc(b1-3)Gal(b1-4)GlcNAc(b1-3)[Neu5Ac(a2-6)Gal(b1-4)GlcNAc(b1-3)Gal(b1-4)GlcNAc(b1-6)]GalNAc", "in_short": "as §1"}, "[13]": {"biological_target": "Neu5Ac(a2-6)Gal(b1-4)GlcNAc(b1-3)[Neu5Ac(a2-6)Gal(b1-4)GlcNAc(b1-6)]GalNAc", "in_short": "as §1"}, "[14]": {"biological_target": "Neu5Ac(a2-6)GalNAc(b1-4)GlcNAc6S", "in_short": "as §1"}, "[15]": {"biological_target": "Neu5Ac(a2-6)GlcNAc(b1-4)GlcNAc(b1-4)GlcNAc", "in_short": "as §1"}, "[16]": {"biological_target": "Neu5Ac(a2-8)Neu5Ac(a2-3)Gal(b1-4)Glc", "in_short": "as §1"}, "[17]": {"biological_target": "Neu5Ac(a2-8)Neu5Ac(a2-3)Gal(b1-4)GlcNAc", "in_short": "as §1"}, "[18]": {"biological_target": "Neu5Ac(a2-8)Neu5Ac(a2-8)Neu5Ac(a2-3)Gal(b1-4)Glc", "in_short": "as §1"}, "[19]": {"biological_target": "Neu5Gc(a2-3)Gal(b1-4)GlcNAc", "in_short": "as §1"}}, "note": "This excerpt belongs to a sample that is enriched for the strongest signals.", "data": [{"binder": "B1", "values": [{"measurement": "glycan array binding signal (z-score)", "setting": "Gal(b1-4)GlcNAc6P", "result": 5.14}, {"measurement": "glycan array binding signal (z-score)", "setting": "Gal3S(b1-3)GalNAc", "result": -0.183}, {"measurement": "glycan array binding signal (z-score)", "setting": "Gal6S(b1-4)Glc", "result": 0.138}, {"measurement": "glycan array binding signal (z-score)", "setting": "[1]", "result": 1.55}, {"measurement": "glycan array binding signal (z-score)", "setting": "Glc(b1-6)Glc", "result": -0.614}, {"measurement": "glycan array binding signal (z-score)", "setting": "[2]", "result": 2.25}, {"measurement": "glycan array binding signal (z-score)", "setting": "GlcNAc(b1-3)Man", "result": -0.558}, {"measurement": "glycan array binding signal (z-score)", "setting": "Kdn(a2-3)Gal(b1-4)Glc", "result": -0.762}, {"measurement": "glycan array binding signal (z-score)", "setting": "Kdn(a2-3)Gal(b1-4)GlcNAc", "result": -0.585}, {"measurement": "glycan array binding signal (z-score)", "setting": "[3]", "result": -0.461}, {"measurement": "glycan array binding signal (z-score)", "setting": "Man(a1-3)[Man(a1-6)]Man", "result": -0.635}, {"measurement": "glycan array binding signal (z-score)", "setting": "[4]", "result": 4.19}, {"measurement": "glycan array binding signal (z-score)", "setting": "MurNAc(b1-4)GlcNAc", "result": 0.406}, {"measurement": "glycan array binding signal (z-score)", "setting": "Neu5Ac(a2-3)Gal", "result": -0.529}, {"measurement": "glycan array binding signal (z-score)", "setting": "[5]", "result": -0.601}, {"measurement": "glycan array binding signal (z-score)", "setting": "[6]", "result": -0.065}, {"measurement": "glycan array binding signal (z-score)", "setting": "[7]", "result": -0.66}, {"measurement": "glycan array binding signal (z-score)", "setting": "[8]", "result": 6.81}, {"measurement": "glycan array binding signal (z-score)", "setting": "[9]", "result": -0.322}, {"measurement": "glycan array binding signal (z-score)", "setting": "[10]", "result": -0.34}, {"measurement": "glycan array binding signal (z-score)", "setting": "[11]", "result": -0.503}, {"measurement": "glycan array binding signal (z-score)", "setting": "[12]", "result": 3.34}, {"measurement": "glycan array binding signal (z-score)", "setting": "[13]", "result": -0.588}, {"measurement": "glycan array binding signal (z-score)", "setting": "[14]", "result": -0.452}, {"measurement": "glycan array binding signal (z-score)", "setting": "[15]", "result": 2.61}, {"measurement": "glycan array binding signal (z-score)", "setting": "[16]", "result": -0.501}, {"measurement": "glycan array binding signal (z-score)", "setting": "[17]", "result": -0.647}, {"measurement": "glycan array binding signal (z-score)", "setting": "[18]", "result": -0.579}, {"measurement": "glycan array binding signal (z-score)", "setting": "[19]", "result": -0.402}]}]}
